Source: PubChem BioAssay (NCI)
The panel holds about 83,000 compounds, 20% with a hit somewhere; the sample as a whole holds those more often.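 A percent growth of 40 corresponds to 60% growth inhibition; 0 means no net growth; -100 means all cells died. Active threshold: below 10.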 A number with no mark means an inactive call. Calls of active or inactive are those of the source.

test system: HL-60(TB) leukemia; experiment: NCI-60 one-dose screen, 48 h (100 = growth as untreated, 0 = no growth, -100 = all killed); conditions: 10 µM unless noted

Row | Structure (SMILES) | growth
1 | CNC(=O)c1cc(Oc2ccc3c(c2)sc2nc(-c4ccc(N)cc4)cn23)ccn1 | 2.04% (active)
2 | C=C(C)[C@@H]1CC[C@]2(C(=O)OC)CC[C@]3(C)[C@H](CC[C@@H]4[C@@]5(C)CC/C(=N\OCCC(=NCCC#N)NOCCC#N)C(C)(C)[C@@H]5CC[C@]43C)[C@@H]12 | 0.897% [100 µM] (active)
3 | CCCC1C(C(=O)OCC)=C(N)Oc2cc(O)ccc21 (stereo not given) | 102%
4 | O=C1/C(=C\c2ccccc2)CN(C(=O)c2ccccc2F)C/C1=C\c1ccccc1 | 10.1%
5 | O=C1C=CN2C(=O)CC=CC2[C@@H]1O (stereo not given in full) | 98.1%
6 | CCOC(=O)Nc1nccs1 | 100%
7 | COc1cc2cc(Oc3ccc(NC(=O)Nc4ccc(F)c(C(F)(F)F)c4)cc3)c(C)nc2cc1OCCN1CCCCC1 | -24.5% (active)
8 | Cc1ccc(C2SCC(=O)N2Cc2ccccc2)cc1 (stereo not given) | 96.1%
9 | C[Se]C(=O)CC1=C2C=C(F)C=CC2/C(=C\c2ccc(S(C)=O)cc2)C1C (stereo not given) | -40% (active)
10 | Clc1cccc(Cc2cn3cc(-c4ccccc4)nc3s2)c1 | 66.1%
11 | O=C(/C=C/c1ccc2c(c1)OCO2)c1c(O)c2ccccc2oc1=O | 77.8%
12 | O=c1oc2ccc(Br)cc2c(=O)n1-c1ccc(I)cc1F | -49.1% (active)
13 | Cc1ccc(/C=C/C(=O)c2cccc(OCCCOc3cccc(C(=O)/C=C/c4ccc(C)cc4)c3)c2)cc1 | 57.6%
14 | COc1cc(C(F)(F)F)ccc1-c1cc(-c2ccc(F)cc2)n[nH]1 | 115%
15 | COc1cccc(-c2nc3occn3c2-c2ccnc(NCCNS(=O)(=O)c3ccc(C(F)(F)F)cc3)n2)c1 | 116%
16 | Cc1cc(N2CCCCC2)cc(C)c1-c1csc(NC(=O)c2ccncc2)n1 | 21.8%
17 | COc1cc(/C=C2\CN(S(=O)(=O)c3ccccc3)C/C(=C\c3cc(CN4CCCCC4)c(O)c(OC)c3)C2=O)cc(CN2CCCCC2)c1O | -37.6% (active)
18 | CC(=O)N[C@@H](CCC(N)=O)C(=O)O | 107%
19 | Cn1c(I)c(C#C[Si](C)(C)C)c(=O)[nH]c1=O | -67.8% (active)
20 | Cc1cc(SC#N)cc(C(C)(C)C)c1O | 74.3%

Row | Structure (SMILES) | growth
21 | O=C(Nc1ccc(Oc2ccc(F)cc2)c(Cl)c1)c1cccnc1 | 83.2%
22 | Cc1nc2c(nnn2-c2ccccc2)c2nc(-c3ccccc3)oc(=O)c12 | 109%
23 | COc1cc2c(cc1OCCCN1CCN(CCCOc3cc4c(cc3OC)C(=O)N3CCC[C@H]3C=N4)CC1)C=CC(C)(C)O2 | 10.2%
24 | O=C(/C=C/c1ccc(C(F)(F)F)cc1)c1ccc(Nc2nc(NCCO)nc(Nc3ccc(Cl)cc3)n2)cc1 | 77%
25 | CC(C)CCSc1nc(Nc2ccccc2)c(C#N)c(-c2ccc(F)cc2)n1 | 59.6%
26 | Cc1cc(C)c(NC(=O)c2sc3nc4c(cc3c2N)CCCCCC4)c(C)c1 | -20.2% (active)
27 | COc1cc(/C=C/C(=O)/C=C/c2ccc(-n3ccnc3)cc2)ccc1O | 36.2%
28 | COC(=O)/C=C1/SC(=Nc2ccc([N+](=O)[O-])cc2)N(CCc2c[nH]c3ccccc23)C1=O | 69.8%
29 | COc1ccc(-c2cc(-c3cc(OC)c(OC)c(OC)c3)c(C#N)c(=O)n2CCCCCC(=O)NO)cc1 | 103%
30 | COc1ccc(-c2nnc3n(C)c(=O)c4ccccc4n23)cc1O | -22% (active)
31 | CC(C)(C)n1cc(-c2ccnc(NCCNS(=O)(=O)c3ccc(Cl)cc3)c2)c(-c2cccc(O)c2)n1 | 39.4%
32 | CCCCC(=O)Nc1c(C(=O)Nc2ccccc2)sc2nc3c(cc12)C(OC(=O)CCCC)CCC3 (stereo not given) | 99.3%
33 | CC1Cc2c(ncnc2-n2cnc3ccccc32)N(C)c2ccccc21 (stereo not given) | 15.9%
34 | O=C1c2ccccc2C(=O)c2c(NCCN=Cc3ccccc3O)cccc21 | 44%
35 | CSc1nsc(N)n1 | 105%
36 | Nc1nc(N)c(-c2ccc(Cl)c(Cl)c2)c(CBr)n1 | 59.5%
37 | CCCCN(CCCC)C(=O)[C@H](CC)[C@@H]1CC[C@@H](C)[C@@H]([C@H](C)[C@@H](O)[C@@H](C)C(=O)[C@H](CC)C2O[C@]3(C=C[C@@H](O)[C@]4(CC[C@@](C)([C@H]5CC[C@](O)(CC)[C@H](C)O5)O4)O3)[C@H](C)C[C@@H]2C)O1 (stereo not given in full) | -40.8% (active)
38 | C=CCCCCCCCCC(=O)[O][Sn]([CH2]CCC)([CH2]CCC)[CH2]CCC | -15.1% (active)
39 | N#Cc1c(NC(=O)NCc2ccccc2)sc2c1CCCCC2 | -8.46% (active)
40 | C=CN(C)S(C)(=O)=O | 5.83% (active)
